# In PubChem BioAssay AID1224852 (National Center for Advancing Translational Sciences (NCATS), 2016):
# Inconclusive results are not listed. Calls of active or inactive are those of the source. Calls come from the whole dose curve; as a rule, active = well fitted curve in the direction sought with a large enough effect (not every such curve was filed as active); inconclusive = small, poorly fitted or top-dose-only effect, or effect the other way, or another doubt; inactive = no such curve, though single readings can be large or run the other way.
# Assay: Cell viability assay for measurement of the protective activity of small molecules against cell death caused by Zika virus infection in human neural progenitor cells (hNPCs);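 note: 0% = ZIKV-infected cells without compound and 100% = uninfected cells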
# Conditions: hNPC ZIKV-induced death protection, ATP luminescence, 72 h; series mostly up to 46.1 µM; protection, negative = more death: at the top concentration
# From the text: National Center for Advancing Translational Sciences [NCATS] Johns Hopkins University School of Medicine Florida State University Assay Overview: Zika virus infection causes cell death in certain cell types including human neural progenitor cells (hNPCs), astrocytes, and astrocytoma cell line (SNB-19). This cell viability assay measures the ATP content (level) in human neural progenitor cells (hNPCs) using a luminescence readout that is proportional to viable cell numbers. Decrease in the luminescence signal after Zika virus infection indicates the cell death caused by Zika virus. Small molecule inhibitors […] the decreased luminescence signal after Zika virus infection, indicating the protective effect of that small molecule on the cell death caused by Zika virus infection. This observed protective effect of small molecules against Zika virus induced cell death may result from inhibition of virus replication or cellular response to the virus infection.
# Assay Protocol Summary: The medium for hNPCs consists of DMEM/F12, N2 supplement (ThermoFisher, Cat.# 17502048), NEAA (ThermoFisher, Cat. # 11140050), 2 ug/ml heparin, 2 uM cyclopamine, and B27 (ThermoFisher, Cat. # 17504044). The ATP content assay kit (PerkinElmer, Cat.# 6016731) was used to determine cell viability. The reagent was reconstituted and prepared as described by the manufacturer. Cells were seeded in 384- or 1536-well assay plates and cultured at 37 C with 5% CO2 for 16 to 20 hours. The typical cell seeding density in the 1536-well plate assay is 350 cells/well in 3 ul medium for hNPCs in the tissue cultured treated/PDL coated plates. Compounds were added to cells and incubated for one hour before addition of ZIKV solution to cells (2 FFU/cell). After incubation at 37 C with 5% CO2 for 72 hours, the reagent mixture of the ATP content assay kit was added to each well, followed by incubation at room temperature for 10 minutes. The luminescence intensity of the assay plates was measured using a ViewLux plate reader (PerkinElmer). […] The percentage inhibitions of the decreased cell viability by small molecule inhibitors were then calculated.
row,SMILES,"protection, negative = more death"
1,COc1ccc(C=CC(=O)Nc2ccccc2C(=O)O)cc1OC,-50% (inactive)
2,O=c1cc(-c2ccccc2)oc2cc(O)cc(O)c12,-30.1% (inactive)
3,O=C(OCc1ccccc1)c1ccc(O)cc1,7.45% (inactive)
4,CC1=C(CO)C(=O)O[C@@H]([C@@H](C)[C@H]2CC[C@H]3[C@@H]4C[C@H]5O[C@]56[C@@H](O)C=CC(=O)[C@]6(C)[C@@H]4CC[C@]23C)C1,-5.61% (inactive)
5,O=C(c1ccccc1)c1ccc2n1CCC2C(=O)O (stereo not given),-6.75% (inactive)
6,COc1ccc(NC(=O)/C=C/c2ccc(Cl)cc2)cc1,-28.4% (inactive)
7,O=C(Nc1ccc([N+](=O)[O-])cc1Cl)c1cc(Cl)ccc1O,-78.3% (inactive)
8,CC(O)=C(C#N)C(=O)Nc1ccc(C(F)(F)F)cc1,-61.6% (inactive)
9,CCC(C)SSc1ncc[nH]1 (stereo not given),-78% (inactive)
10,CC(=O)Oc1ccccc1C(=O)Nc1ncc([N+](=O)[O-])s1,-68.9% [at 88.3 µM] (inactive)
11,COc1ccc(CC2=NN3C([C@@H](CCc4ccccc4)[C@@H](C)O)=NC(C)C3C(=O)N2)cc1OC (stereo not given in full),-42.9% (inactive)
12,CS(=O)(=O)c1ccc(-c2cn3ccccc3n2)cc1,-69.3% (inactive)
13,COc1cccc2c1C(=O)c1c(O)c3c(c(O)c1C2=O)C[C@@](O)(C(=O)CO)C[C@@H]3O[C@H]1C[C@H](N)[C@H](O[C@@H]2CCCCO2)[C@H](C)O1,-84.3% (inactive)
14,CC(=O)Oc1cccc2c1C(=O)c1c(OC(C)=O)cc(C(=O)O)cc1C2=O,-25.4% (inactive)
15,O=C(C=CC=Cc1ccc2c(c1)OCO2)N1CCCCC1,-34.5% (inactive)
16,CN(C)c1ccc(C(=C2C=CC(=[N+](C)C)C=C2)c2ccccc2)cc1,-80.4% (inactive)
17,Cc1cccc(C#Cc2ccccc2)n1,6.09% (inactive)
18,C/C(=N\O)c1ccc(OCC(=O)N2CCCCC2)cc1,-29.6% (inactive)
19,CCOC1OC(=O)C[C@H]1NC(=O)[C@@H]1CCCN1C(=O)[C@@H](NC(=O)c1ccc(N)c(Cl)c1)C(C)(C)C (stereo not given in full),3.69% (inactive)
20,CC1(C)OC2=C(C(=O)c3ccccc3C2=O)[C@H](NCc2ccccc2)[C@H]1O,-81.5% [at 88.3 µM] (inactive)

row,SMILES,"protection, negative = more death"
1,CC1(C)Cc2c(sc(NC(=S)NC(=O)c3ccccc3)c2C(=O)O)CO1,2.37% (inactive)
2,Nc1ccc(O)c(C(=O)O)c1,-0.677% (inactive)
3,O=C(/C=C/c1ccccc1)NCCO,9.32% (inactive)
4,CN(C)c1ccc2cc(C(=O)N[C@@H](CCCN=C(N)CCl)C(=O)NCc3ccccc3)ccc2c1,-80.2% (inactive)
5,CC(=O)Nc1ccc([C@H](C)C(=O)Nc2ncc(C(C)C)s2)cc1,-64.6% (inactive)
6,C[C@@H](N)c1ccc(C(=O)Nc2ccnc3[nH]ccc23)cc1,-39.7% (inactive)
7,COc1ccnc2c1CCCCC2S(=O)c1nc2ccccc2[nH]1 (stereo not given),-42.6% (inactive)
8,[O-][n+]1ccccc1SSc1cccc[n+]1[O-],-73.9% [at 88.3 µM] (inactive)
9,CC(C)(C)OC(=O)CN(Cc1ccc(Cl)cc1)Cc1ccc([N+](=O)[O-])s1,-60.6% [at 88.3 µM] (inactive)
10,COc1cc2nc(N3CCN(C(=O)C4CCCO4)CC3)nc(N)c2cc1OC (stereo not given),5.27% (inactive)
11,Cc1ccc(O)c(-n2nc3ccccc3n2)c1,8.06% (inactive)
12,CC(C(=O)O)c1ccc(-c2ccccc2)c(F)c1 (stereo not given),-5.89% (inactive)
13,Cc1cc(O)c2ccccc2c1O,-83.8% (inactive)
14,COc1ccc(-c2cc(=O)c3c(O)cc(O)cc3o2)cc1O,-43.1% (inactive)
15,CCCS(=O)c1ccc2nc(NC(=O)OC)[nH]c2c1 (stereo not given),-43.9% (inactive)
16,COc1ccc2nc(NC(=O)Nc3ccccc3)sc2c1,-62.9% (inactive)
17,O=C(Nc1cc2cc[nH]c2cn1)c1ccccc1,-76.8% (inactive)
18,Nc1ccc(-c2ccc3ccccc3n2)cc1,-48.7% (inactive)
19,Clc1ccccc1-c1nc(-c2ccncc2)no1,-34% (inactive)
20,O=C(CS)Nc1ccccc1,-49.6% (inactive)
